Results on 14 compounds are retold here after PubChem BioAssay.

Activity calls are given as the source filed them.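 The calls were made as follows: active = primary screen hit whose calcium fluorescence ratio, in both repeats, exceeds the weak agonist control mean by 3 SD; inactive = the rest.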

The test system of the assay is TRPC4 beta (transient receptor potential cation channel C4), mouse. Kind of assay: potentiation of DAMGO EC20 TRPC4 response – cell-based, Fluo-4, HEK293 TRPC4beta/mu-opioid, confirmation (AID 2555). The conditions noted are these: DAMGO EC20, Fluo-4 calcium flux, at 10 µM; active compounds read high. (A change in cytosolic calcium serves as a functional read-out for many receptors and channels.)
Regarding `OC1(c2ccc(Cl)cc2)CN(c2ccccc2)C2=[N+]1CCS2` (centres undefined), the outcome was inactive.
`CCN(CCCNC(=O)CCCOc1cc(=O)n(C)c2ccccc12)Cc1ccccc1`: the result was inactive.
Turning to `O=C(NN/C(=N/S(=O)(=O)c1ccc(Cl)cc1)c1ccccc1)c1cccc(Cl)c1`, the outcome was inactive.
`CCn1c2ccc(F)cc2c2nnc(NN)nc21`: the potentiation was 73% (active).
As for `CCN(CC)CCOCCOc1ccc(Cl)c2ccccc12`, the outcome was inactive.
For the compound `O=C(NCCCN1CCCC1=O)c1ccc(CNS(=O)(=O)c2ccc(F)cc2)cc1`, the result was inactive.
For `Cc1noc(C)c1COC(=O)[C@@H](NC(=O)c1ccccc1Cl)C(C)C`, the result was inactive.
Regarding `C/C=C/Cn1c(SCCCc2ccccc2)nc2c1c(=O)[nH]c(=O)n2C`, the potentiation is 27% (active).
For the compound `O=[N+]([O-])c1ccc2c(c1)C=C1CCCCC1(N1CCCC1)O2` (centres undefined), the result was inactive.
As to `COc1ccc(CCn2c(=S)[nH]c3cc(C(=O)N4CCOCC4)ccc3c2=O)cc1OC`, the outcome was inactive.
With `CN(C)CCCCOc1cccc(Br)c1`, the result was inactive.
As to `CC1=CC(=O)C(C(C)C)=C/C1=N/OS(=O)(=O)c1ccccc1`, the potentiation is 23% (active).
`O=C1CC(NS(=O)(=O)c2cccs2)CN1c1ccccc1` (centres undefined): the potentiation is 14% (active).
For the compound `OCCNCc1cc(Br)ccc1OCc1ccccc1`, the result was inactive.
